# Activity calls are given as the source filed them. Cut-off read from the data, not from the text of the source, unless noted: active = inhibition above about 80%; inactive = the rest.
# Assays:
# [1] = compounds altering circadian rhythm period length – cell-based, LOPAC library, luminescence reporter (AID 2774; call rule not given here;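 note: values are relative to mean of DMSO wells on each plate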); settings: circadian reporter cells, at 7 µM, actives lie on both sides
# [2] = tested on: Hepatitis C virus NS3 helicase; assay: blockers of NS3h binding to ssDNA – biochemical, fluorescence polarization, LOPAC1280 library, primary screen (AID 687035; in the data active = inhibition above about 37%); settings: Purified HCV NS3 helicase, Cy5-dT15 ssDNA binding fluorescence polarization; stronger effect = higher value; concentration not given here
# [3] = compounds altering Cy5-DNA-NS3h complex signal – biochemical, LOPAC1280, artefact control for HCV NS3 helicase inhibitor project (AID 687037; call rule not given here); settings: Cy5-DNA-NS3h complex fluorescence interference counterscreen
# [4] = growth inhibition, single agent or in combination, cell-based, chromothripsis tumors, cisplatin or BGB combos (AID 1671449); settings: LFS_MB_P medulloblastoma cells;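 note: cells exposed for 96 hours; 0% = vehicle DMSO and 100% = killing by high DMSO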
# [5] = growth inhibition, single agent and combos, cell-based, chromothripsis tumors, cisplatin or BGB combos (AID 1671450); settings: HDN33 neuroblastoma cells, stronger effect = higher value;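 note: cells exposed to compound for four days; 0% = vehicle DMSO and 100% = cell killing by high DMSO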
# [6] = growth inhibition, single agents and combos, ICB984, cell-based, cisplatin or BGB combos, synergistic combos for chromothripsis tumors (AID 1671451; call rule not given here;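 note: cells exposed for 96 hours before readout; 0% = vehicle DMSO and 100% = killing by high DMSO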); settings: ICB984 medulloblastoma cells, drug combinations, stronger effect = higher value
# [7] = growth inhibition, single agents and combos, LFS_MB_1R, cell-based, cisplatin or BGB combos, synergistic combos for chromothripsis tumors (AID 1671452); settings: LFS_MB_1R medulloblastoma cells, stronger effect = higher value;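 note: cells exposed for 96 hours before readout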
# [8] = growth inhibition, single agents and combos, HTB85, cell-based, BGB or cisplatin IC20 combos, synergistic combos for chromothripsis tumors (AID 1671453); settings: HTB85 osteosarcoma cells, drug combinations, stronger effect = higher value;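 note: cells exposed for 96 hours before readout; 0% = vehicle DMSO and 100% = high DMSO killing control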
# [9] = growth inhibition, single agents and combos, CRL2098, cell-based, BGB or cisplatin IC20 combos, synergistic combos for chromothripsis tumors (AID 1671454); settings: CRL2098 osteosarcoma cells, drug combinations, stronger effect = higher value;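 note: cells exposed for 96 h before readout; 0% = vehicle DMSO and 100% = killing by high DMSO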
# [10] = growth inhibition, single agents and combos, HD-MB03, cell-based, BGB or cisplatin IC20 combos, synergistic combos for chromothripsis tumors (AID 1671455; in the data active = inhibition above about 83%;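 note: 0% = vehicle DMSO and 100% = high DMSO as cytotoxic control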); settings: HD-MB03 medulloblastoma cells, stronger effect = higher value
# [11] = growth inhibition, single agents and combos, UWB1.289, cell-based, BGB or cisplatin combos, synergistic combos for chromothripsis tumors (AID 1671456); settings: UWB1.289 ovarian carcinoma cells, stronger effect = higher value;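 note: cells exposed to compound for four days; 0% = vehicle DMSO and 100% = killing by high DMSO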
# [12] = growth inhibition, single agents and combos, LFS_MB_2R, cell-based, cisplatin combos, synergistic combos for chromothripsis tumors (AID 1671457); settings: LFS_MB_2R medulloblastoma cells, stronger effect = higher value;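 note: cells exposed to compound for four days before readout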
# [13] = growth inhibition, MDA-MB-436, cell-based, BGB or cisplatin combos, synergistic combos for chromothripsis tumors (AID 1671458; call rule not given here;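 note: cells exposed for 96 hours; 0% = vehicle DMSO and 100% = killing by high DMSO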); settings: MDA-MB-436 breast carcinoma growth inhibition, drug combinations, stronger effect = higher value
# [14] = UWB1.289_BRCA1 ovarian cancer growth, cell-based, BGB or cisplatin combinations (AID 1671459); settings: UWB1.289 BRCA1 ovarian carcinoma, drug combinations, stronger effect = higher value
# [15] = drug combination toxicity in non-malignant astrocytes – cell-based, BGB or cisplatin IC20 combos, cytotoxicity control for chromothriptic childhood tumor combination screen (AID 1671460); settings: Human astrocytes, viability inhibition, drug combinations, at 0.5 µM, stronger effect = higher value;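 note: cells exposed to compounds for 96 hours before viability readout; 0% = vehicle and 100% = killing control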
# [16] = BT084 cell growth, single and combined drugs, ICGC_MB145, cisplatin and BGB IC40 combos (AID 1671461); settings: BT084 medulloblastoma cells, drug combinations, stronger effect = higher value;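 note: cells exposed to drugs for 96 hours; 0% = vehicle DMSO and 100% = high DMSO full killing control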
# [17] = RCMB18 cell growth, single agent and combined, cisplatin and BGB IC40 combos (AID 1671462); settings: RCMB18 medulloblastoma cells, stronger effect = higher value;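 note: cells exposed to compound for four days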
# [18] = CRL1545 cell growth, single agent and combined, cisplatin and BGB IC20 combos (AID 1671464); settings: CRL1545 osteosarcoma cells, stronger effect = higher value;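 note: cells exposed to compound for 96 hours before readout; 0% = vehicle DMSO and 100% = high DMSO killing control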
# [19] = measured here: combination with BGB IC40, at 0.05 µM
# [20] = measured here: with BGB IC20 combination, at 0.5 µM
# [21] = measured here: with cisplatin IC20 combination, at 0.5 µM
# [22] = measured here: combination with cisplatin, at 0.5 µM
# [23] = measured here: combination with cisplatin, at 5 µM
compound,measurement,setting,value
COc1cc(C[C@@H](C)N)c(OC)cc1I,period change,[1],-0.225 h (inactive)
NC(Cc1ccc(N(CCCl)CCCl)cc1)C(=O)O (configuration not stated),period change,[1],0.08 h (inactive)
same,inhibition,[2],-5% (inactive)
same,fluorescence ratio (interference),[3],1 (inactive)
same,inhibition,"[4]; at 0.5 µM, stronger effect = higher value",-11.1% (inactive)
same,inhibition,"[4]; measured here: combination with BGB IC20, at 0.005 µM",-25.1%
same,inhibition,"[4]; measured here: combination with BGB IC40, at 0.005 µM",-17.8%
same,inhibition,[4]; [19],-29.1%
same,inhibition,"[4]; measured here: combination with cisplatin, at 0.5 µM, stronger effect = higher value",-3.85%
same,inhibition,"[4]; measured here: combination with cisplatin, at 5 µM, stronger effect = higher value",7.41%
same,inhibition,"[5]; BGB combo, at 5 µM",28.5%
same,inhibition,[5]; at 0.5 µM,-17.3% (inactive)
same,inhibition,"[5]; cisplatin combo, at 5 µM",18.9%
same,inhibition,[5]; [20],-14.2%
same,inhibition,[5]; [21],-16.2%
same,inhibition,"[5]; single agent, at 5 µM",3.9%
same,inhibition,"[6]; BGB IC20 combo, at 0.005 µM",-15.2%
same,inhibition,"[6]; BGB IC40 combo, at 0.005 µM",-22.4%
same,inhibition,"[6]; BGB IC40 combo, at 0.05 µM",14.2%
same,inhibition,[6]; at 0.5 µM,-37% (inactive)
same,inhibition,"[6]; cisplatin combo, at 0.05 µM",11.8%
same,inhibition,"[6]; cisplatin combo, at 0.5 µM",-52.6%
same,inhibition,"[6]; cisplatin combo, at 5 µM",-29.7%
same,inhibition,"[6]; measured here: 5 uM single agent, at 5 µM",-16.8%
same,inhibition,[7]; at 0.5 µM,-27.3% (inactive)
same,inhibition,[7]; [19],-28.4%
same,inhibition,[7]; [22],-42.9%
same,inhibition,[7]; [23],34.7%
same,inhibition,[8]; at 0.5 µM,5.83% (inactive)
same,inhibition,"[8]; measured here: with BGB IC20, at 0.5 µM",1.88%
same,inhibition,"[8]; measured here: with BGB IC20, at 5 µM",54.4%
same,inhibition,"[8]; measured here: with cisplatin IC20, at 0.5 µM",-13.1%
same,inhibition,"[8]; measured here: with cisplatin IC20, at 5 µM",74.4%
same,inhibition,"[8]; single agent, at 5 µM",59.9%
same,inhibition,[9]; at 0.5 µM,-91.3% (inactive)
same,inhibition,"[9]; measured here: combination with BGB at IC20, at 0.5 µM",-104%
same,inhibition,"[9]; measured here: combination with cisplatin at IC20, at 0.5 µM",-99.5%
same,inhibition,[10]; at 0.5 µM,12.1% (inactive)
same,inhibition,"[10]; measured here: combo with BGB at IC20, at 0.5 µM",19.3%
same,inhibition,"[10]; measured here: combo with cisplatin at IC20, at 0.5 µM",20.5%
same,inhibition,[11]; at 0.5 µM,-2.07% (inactive)
same,inhibition,"[11]; measured here: inhibition with BGB combination, at 0.05 µM",-36%
same,inhibition,"[11]; measured here: inhibition with cisplatin combination, at 0.05 µM",-22.5%
same,inhibition,[12]; at 0.5 µM,-18.9% (inactive)
same,inhibition,[12]; [22],-23.8%
same,inhibition,[12]; [23],-58.8%
same,inhibition,[13]; at 0.5 µM,10.4% (inactive)
same,inhibition,"[13]; measured here: BGB combination, at 0.5 µM",2.27%
same,inhibition,"[13]; measured here: BGB combination, at 5 µM",8.02%
same,inhibition,"[13]; measured here: cisplatin combination, at 0.5 µM",6.39%
same,inhibition,"[13]; measured here: cisplatin combination, at 5 µM",33.3%
same,inhibition,"[14]; BGB combination, concentration series, at 5 µM",31.5%
same,inhibition,[14]; at 0.5 µM,4.15% (inactive)
same,inhibition,"[14]; cisplatin combination, concentration series, at 5 µM",41.4%
same,inhibition,[15],16.9% (inactive)
same,inhibition,[15]; measured here: combo with BGB IC20,22.5%
same,inhibition,[15]; measured here: combo with cisplatin IC20,4.4%
same,inhibition,[16]; at 0.5 µM,-14.6% (inactive)
same,inhibition,"[16]; cisplatin combination, at 0.5 µM",5.86%
same,inhibition,"[16]; cisplatin combination, at 5 µM",35.1%
same,inhibition,"[16]; measured here: BGB IC40 combination 0.05 uM, at 0.05 µM",-5.01%
same,inhibition,"[16]; single agent, at 5 µM",-20.7%
same,inhibition,[17]; at 0.5 µM,-26.4% (inactive)
same,inhibition,"[17]; cisplatin combo, at 5 µM",81.5%
same,inhibition,"[17]; measured here: BGB IC40 combination, at 0.05 µM",-33.2%
same,inhibition,[17]; [22],-31.6%
same,inhibition,"[17]; single agent, at 5 µM",-6.56%
same,inhibition,[18]; at 0.5 µM,-21.6% (inactive)
same,inhibition,[18]; [20],-14.9%
same,inhibition,[18]; [21],-27.8%
same,inhibition,"[18]; single agent, at 0.05 µM",-31.8%
same,inhibition,"[18]; single agent, at 5 µM",43.7%

# — PubChem BioAssay
